In PubChem BioAssay (NCATS):
Inconclusive results are not listed. The source made the active and inactive calls. The call rests on the fitted dose curve; in most records, active means well fitted curve in the direction sought with a large enough effect; inconclusive means small, poorly fitted or top-dose-only effect, or another doubt; inactive means no such curve, though single readings can be large; an effect the other way counts as inactive or inconclusive.

Columns and labels:
[1] = test system: Zika virus NS2B-NS3 protease (linked construct); assay: Primary screen NINDS Rhodamine qHTS for Zika virus inhibitors (AID 1347160); further: nearly all actives have a fitted effect of over 55% in size; further: potency means the concentration at half of the fitted maximal effect
Outline: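 Aprotinin served as in-plate control. Conditions: 25 nM linked NS2B-NS3, pH 8.0 Tris buffer, titrated compounds, 15 min preincubation and 15 min reaction with 1.5 microM Rhod110 substrate at room temperature.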

[2] = SW1088 Cancer Cell Toxicity qHTS against the NCATS CANVASS Library (AID 1347350); further: nearly all actives have a fitted effect of over 75% in size; further: potency means the concentration at half of the fitted maximal effect
Outline: (§1)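 Per well, 1000 cells; exposure 72 h with compound at 11 final concentrations; readout CellTiter-Glo luminescence.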

[3] = A2780 Cisplatin Sensitive Ovarian Cancer Cell Toxicity qHTS against the NCATS CANVASS Library (AID 1347353); further: nearly all actives have a fitted effect of over 60% in size; further: potency means the concentration at half of the fitted maximal effect
Outline: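 Quantitative HTS format: eleven compound concentrations applied to pre-seeded cells, 72 h incubation at 37 °C, then ATP detection by luminescence.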

[4] = UWB1.289-WTBRCA1 Cancer Cell Toxicity qHTS against the NCATS CANVASS Library (AID 1347354)
Outline: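 Using an ATP-based luminescent reagent after three days of treatment, toxicity is scored across an eleven-concentration range in wells holding 1000 cells each.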

[5] = HEK293 18hr Apoptosis Induction qHTS against the NCATS CANVASS Library (AID 1347357)
Outline: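 Caspase-3/7 luminescence (DEVD substrate, Caspase-Glo) after 18 h compound exposure of HEK293 cells, 500 cells/well; 11-point series; doxorubicin titration as control.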

[6] = HEK293 12hr Apoptosis Induction qHTS against the NCATS CANVASS Library (AID 1347361)
Outline: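 500 HEK293 cells/well; cpds pin-transferred, 11-pt conc series; 12 h, 37 degrees C/5% CO2; Caspase-Glo 3/7 added, 15 min RT dark; luminescence.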

[7] = target: Luciferin 4-monooxygenase (Photinus pyralis) (UniProt P08659); assay: Firefly luciferase counterscreen qHTS: Assay Interference Panel against the NCATS CANVASS Library (AID 1347363); further: series mostly up to about 57 µM
Luciferin 4-monooxygenase (Photinus pyralis), sequence (P08659 whole entry, looked up): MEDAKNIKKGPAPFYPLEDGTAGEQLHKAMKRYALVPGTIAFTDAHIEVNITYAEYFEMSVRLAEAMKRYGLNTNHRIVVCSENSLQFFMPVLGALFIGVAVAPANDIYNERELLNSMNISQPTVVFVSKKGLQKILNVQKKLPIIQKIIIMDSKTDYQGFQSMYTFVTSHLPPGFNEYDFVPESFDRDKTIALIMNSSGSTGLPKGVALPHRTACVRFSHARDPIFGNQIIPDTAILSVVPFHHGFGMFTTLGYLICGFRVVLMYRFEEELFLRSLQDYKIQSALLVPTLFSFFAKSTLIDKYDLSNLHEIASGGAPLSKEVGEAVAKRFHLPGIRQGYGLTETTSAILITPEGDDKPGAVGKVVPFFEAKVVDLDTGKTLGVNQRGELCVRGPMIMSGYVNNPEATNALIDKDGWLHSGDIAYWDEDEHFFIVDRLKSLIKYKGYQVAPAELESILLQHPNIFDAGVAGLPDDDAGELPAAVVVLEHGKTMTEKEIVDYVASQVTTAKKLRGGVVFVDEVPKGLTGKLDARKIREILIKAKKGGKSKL
Outline: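 Purified P. pyralis luciferase was added to compounds (11-point series) preincubated 15 min at room temperature with substrate containing 0.013 mM D-luciferin and 0.013 mM ATP; luminescence was read after 5 min.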

[8] = KB-8-5-11 Cancer Cell Toxicity qHTS against the NCATS CANVASS Library (AID 1347364); further: nearly all actives have a fitted effect of over 75% in size; further: potency means the concentration at half of the fitted maximal effect
Outline: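 Luminescent ATP signal (CellTiter-Glo, 10 min at room temperature) measured cell survival of KB-8-5-11 after 72 hr compound treatment. For confirmation, the cells were also grown with 1uM tariquidar.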

[9] = SDT Cancer Cell Toxicity qHTS against the NCATS CANVASS Library (AID 1347365); further: nearly all actives have a fitted effect of over 60% in size; further: potency means the concentration at half of the fitted maximal effect
Outline: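 Canine SDT glioma cell toxicity was scored by ATP-dependent luminescence after a 72 hr incubation with an 11-point compound series.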

[10] = MCF7 Cancer Cell Toxicity qHTS against the NCATS CANVASS Library (AID 1347369)
Outline: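 Luminescent ATP signal (CellTiterGlo) served as the cytotoxicity read-out after MCF7 breast cancer cells had been incubated 72 hr at 37C with natural products in an 11-point titration.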

[11] = qHTS for Hypoxia signaling pathway (HIF-1) antagonists against the NCATS CANVASS Library (AID 1347374); further: nearly all actives have a fitted effect of over 60% in size; further: potency means the concentration at half of the fitted maximal effect
Outline: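 Beta-lactamase reporter under HRE control in ME-180 cells; CoCl2 stimulus (60 uM solution as added), compounds 11-pt qHTS, 17 h 37C. CCF4 dye 2 h RT, 460/530 nm emission. CellTiter-Glo viability in same wells.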

[12] = qHTS for Antimalaria activity screened against the NCATS CANVASS Library (AID 1347380); further: nearly all actives have a fitted effect of over 40% in size; further: potency means the concentration at half of the fitted maximal effect
Outline: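 Measures proliferation or cytotoxicity against Dd2 blood stages in 72 h cultures, 11-point qHTS dosing, with SYBR Green fluorescence as read-out; dihydroartemisinin titration served as control.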

[13] = qHTS for inhibitors of Wild type Zika virus screened against the NCATS CANVASS Library (AID 1347396);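 further: ATP luminescence of surviving cells so rescue from viral cell killing; series mostly up to about 46 µM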
Outline: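 Vero 766 cells, 1000/well, o/n attach; cpds pin-transferred (11-pt qHTS); WT Zika added; 72 h, 37C, 5% CO2; CellTiter Glo lumi. Uninfected + vehicle = 100% inhibition.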

[14] = Viability qHTS for inhibitors of the SERCaMP assay screened against the NCATS CANVASS Library (AID 1347400); further: nearly all actives have a fitted effect of over 70% in size; further: potency means the concentration at half of the fitted maximal effect
Outline: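 Measures loss of viability in SERCaMP reporter SH-SY5Y cells treated for 48 h with compounds; luminescent ATP detection by CellTiter-Glo.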

[15] = qHTS for activators of Nrf2/ARE signaling pathway screened against the NCATS CANVASS Library (AID 1347391); further: nearly all actives have a fitted effect of over 60% in size; further: potency means the concentration at half of the fitted maximal effect
Outline: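 Activation of Nrf2/ARE was scored in ARE-bla HepG2 cells after 16 h compound exposure using CCF4 beta-lactamase fluorescence ratio readings.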

[16] = OV-KATE Cancer Cell Toxicity qHTS against the NCATS CANVASS Library (AID 1347345)
Outline: as §1

[17] = OV-SAHO Cancer Cell Toxicity qHTS against the NCATS CANVASS Library (AID 1347348); further: nearly all actives have a fitted effect of over 55% in size; further: potency means the concentration at half of the fitted maximal effect
Outline: as §1

[18] = U-118MG Cancer Cell Toxicity qHTS against the NCATS CANVASS Library (AID 1347351)
Outline: as §1

[19] = HPAF-II 12hr Apoptosis Induction qHTS against the NCATS CANVASS Library (AID 1347358)
Outline: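 Twelve-hour compound exposure of HPAF-II cells in DMEM with 10% FBS, then luminescent Caspase-Glo 3/7 detection after 15 min at room temperature; doxorubicin control.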

[20] = Redox Reaction Profiling qHTS: Assay Interference Panel against the NCATS CANVASS Library (AID 1347401); further: potency means the concentration at half of the fitted maximal effect
Outline: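 Quantitative HTS over an 11-point series was run in HEPES pH 7.3 with 50 mM NaCl, 200 uM DTT and 5 uM resazurin. Initial and 15-min resorufin fluorescence readings were taken.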

Measured: Potency

C/C1=C/[C@@H](C)[C@H](O)[C@@H](O)/C=C/CC/C=C/C(=O)O[C@@H]1[C@H](C)C(=O)/C=C/CC1CC(=O)NC(=O)C1
active: [3] 13.2 µM | [9] 18.7 µM | [11] 16.7 µM | [14] 3.03 µM
not listed: [15] | [16] | [17] | [18] | [19] | [20]
inactive: all other assays above

CCC(=O)N[C@@H](C[C@H](C)C(Cl)(Cl)Cl)C(=O)N1C(=O)C=C(OC)[C@@H]1C[C@H](C)CCl
active: [2] 16.8 µM
not listed: [3] | [4] | [11] | [16] | [17] | [18] | [19] | [20]
inactive: all other assays above

C=CC(C)(C)C(=O)[C@@H](C)[C@@H]1CC[C@@](C)(C=C)O1
not listed: [1] | [10]
inactive: all other assays above

O=C(OC[C@H]1O[C@@H](OC(=O)c2cc(O)c(O)c(O)c2)[C@H](OC(=O)c2cc(O)c(O)c(O)c2)[C@@H](OC(=O)c2cc(O)c(O)c(O)c2)[C@@H]1OC(=O)c1cc(O)c(O)c(O)c1)c1cc(O)c(O)c(O)c1
inactive: [5] | [19] | [10] | [13]
active: [1] 0.877 µM | [3] 8.33 µM | [9] 23.5 µM | [14] 34 µM | [20] 24.1 µM

Oc1ccc(C2Oc3cc(O)c4c(c3[C@@H]2c2cc(O)cc(O)c2)[C@H]2C(c3ccc(O)cc3)c3c(O)cc5c(c3[C@H]2C4c2ccc(O)cc2)[C@H](c2cc(O)cc(O)c2)C(c2ccc(O)cc2)O5)cc1 (some centres undefined)
active: [1] 15.6 µM | [17] 16.7 µM | [3] 4.18 µM | [9] 9.35 µM
not listed: [4] | [6] | [10] | [12] | [16] | [20]
inactive: all other assays above

COc1cc([C@@H]2c3cc4c(cc3C[C@@]3(O[C@@H]5O[C@H](CO)[C@@H](O)[C@H](O)[C@H]5O)COC(=O)[C@H]23)OCO4)cc(OC)c1OC
active: [1] 44 µM | [3] 0.0372 µM | [8] 0.0526 µM | [9] 0.0418 µM | [14] 0.048 µM
inactive: [17] | [5] | [6] | [7] | [10] | [11] | [20]

C/C(=C\[C@H](C)C(=O)CCCC1CC(=O)NC(=O)C1)[C@@H]1OC(=O)/C=C/CC/C=C/[C@H](O)[C@@H](O)[C@@H]1C
active: [1] 49.3 µM | [17] 0.747 µM | [3] 0.372 µM | [9] 0.264 µM | [11] 0.374 µM | [12] 5.29 µM | [14] 3.81 µM | [20] 24.1 µM
inactive: [19] | [6] | [7] | [8] | [15] | [13]

C/C(=C\[C@H](C)C(=O)/C=C/CC1CC(=O)NC(=O)C1)[C@@H]1OC(=O)/C=C/CC/C=C/C[C@@H](O)[C@@H]1C
active: [1] 31.1 µM | [17] 2.11 µM | [2] 16.8 µM | [3] 1.18 µM | [9] 0.662 µM | [11] 1.33 µM | [14] 17 µM
inactive: [19] | [7] | [13]

COC(=O)[C@@]12Oc3cccc(O)c3C(O)=C1C(=O)C[C@H](C)[C@H]2O
not listed: [1] | [11] | [15]
inactive: all other assays above

O=c1cc(-c2ccc(O)cc2)oc2cc(O)c([C@@H]3OC(CO)[C@H](O)[C@@H](O)[C@H]3O)c(O)c12 (some centres undefined)
not listed: [1] | [7] | [20]
inactive: all other assays above

Cc1cc(C)c(O)c(C(=O)CC2CC(=O)NC(=O)C2)c1
active: [3] 4.69 µM | [8] 7.43 µM | [9] 1.32 µM | [11] 7.47 µM | [12] 2.98 µM
inactive: [1] | [2] | [5] | [19] | [7] | [13] | [20]

O[C@H]1C=C2[C@H]3CN(Cc4cc5c(cc43)OCO5)[C@H]2C[C@@H]1O
active: [3] 9.35 µM | [8] 10.5 µM | [9] 7.43 µM | [11] 13.3 µM | [12] 5.29 µM
inactive: [2] | [4] | [5] | [19] | [6] | [15] | [13] | [20]

C/C(=C\[C@H](C)C(=O)/C=C/CC1CC(=O)NC(=O)C1)[C@@H]1OC(=O)CCCC/C=C/[C@H](O)[C@@H](O)[C@@H]1C
active: [3] 10.5 µM | [9] 13.2 µM | [11] 11.8 µM | [15] 4.67 µM
inactive: [2] | [4] | [6] | [7] | [8] | [10] | [12] | [13]
